The list is not random: actives were taken first. Their share in the collection is about 2.2%.
S1P1 agonist = activates the human S1P1 receptor; Sphingosine 1-phosphate receptor 1 (Homo sapiens), P21453; S1P1 agonist cell-based reporter assay; activation, % at 4.5 µM; hit rate 1.5% among 16,000; AID 1044, 2008; in the data active means activation above about 80%
Target sequence (P21453 whole entry, looked up): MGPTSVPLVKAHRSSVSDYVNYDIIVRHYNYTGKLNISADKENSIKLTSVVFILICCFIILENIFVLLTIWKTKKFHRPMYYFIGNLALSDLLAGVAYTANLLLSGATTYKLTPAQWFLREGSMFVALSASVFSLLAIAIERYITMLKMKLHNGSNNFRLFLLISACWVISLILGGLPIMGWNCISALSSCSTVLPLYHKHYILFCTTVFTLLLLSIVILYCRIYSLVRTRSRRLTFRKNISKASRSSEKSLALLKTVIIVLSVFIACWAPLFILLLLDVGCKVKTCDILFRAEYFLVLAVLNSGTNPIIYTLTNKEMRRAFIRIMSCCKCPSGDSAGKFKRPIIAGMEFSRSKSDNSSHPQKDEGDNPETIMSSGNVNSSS
OPRK1 antag MB = antagonists of human kappa opioid receptor OPRK1, Maybridge library; OPRK1 cells, antagonist mode, fluorescence readout; inhibition, % at 9 µM; hit rate 0.4% among 16,000; in the data active means inhibition above about 50%
TLR4-MyD88 inh = inhibitors of human TLR4-MyD88 binding; Toll-like receptor 4 (Homo sapiens), O00206; Cell-based TLR4-MyD88 binding inhibition assay; inhibition, % at 10 µM; hit rate 0.06% among 16,000; in the data active means inhibition above about 45%
NOTCH agonist = agonists of NOTCH signaling; hit rate 0.4% among 15,000; NOTCH signaling luciferase reporter cells, luminescence; activation, % at 2.5 µM; in the data active means activation above about 2.2%
Large screens that a line does not name were inactive.

Cc1ccc(S(=O)(=O)NC(=O)N(C)CCc2ccccn2)cc1	none
O=C(O)C(F)(F)C(F)(F)C(=O)NCc1cccc(Cl)c1	OPRK1 antag MB 50.5
CCN1CCCC1CNC(=O)NC(=O)c1ccc([N+](=O)[O-])cc1 (stereo not drawn)	S1P1 agonist 85.4
O=C(NNC(=O)C(F)(F)F)c1ccc[nH]1	OPRK1 antag MB 52.2
C=CCNC(=S)NNC(=O)c1oc2nc(-c3ccc(Cl)cc3)cc(-c3ccccc3)c2c1N	OPRK1 antag MB 66.2
Cc1ccc(S(=O)(=O)NC(=O)N2CCCN(Cc3ccc(Cl)cc3Cl)CC2)cc1	none
O=S(=O)(c1cc(Br)c(Br)s1)N1CCCCC1	none
Cc1noc(/C=C/c2ccco2)c1[N+](=O)[O-]	none
O=C(N/C=C/c1ccco1)Nc1cc(C(F)(F)F)cc(C(F)(F)F)c1	none
CSc1nc(-c2cnccn2)nc(C2CC2)c1C#N	none
O=C(Nc1ccc(F)c(Cl)c1)c1cc(Br)ccc1O	S1P1 agonist 109.4, OPRK1 antag MB 69.6
Oc1[nH]c2ccccc2c1N=Nc1nnc(-c2ccccc2)c(-c2ccccc2)n1	S1P1 agonist 96.2 (no result: NOTCH agonist)
CSc1ccc(/C=C/c2onc(C)c2[N+](=O)[O-])s1	OPRK1 antag MB 106.0
N#CCCNc1ccc(N=Nc2ccc(Cl)cc2)cc1	S1P1 agonist 103.8
CSc1nnc(Sc2ncc([N+](=O)[O-])s2)s1	none
O=C(Nc1ccc(Cl)cc1OC(F)(F)F)c1ccco1	none
Nc1nc(-c2ccc3c(c2)OCCCO3)cc(C(F)(F)F)n1	none
Cc1ccc(S(=O)(=O)Nc2ccccc2N2C(=O)c3cccc4cccc(c34)C2=O)cc1	none
CC(=O)/C(=C\N(C)C)SCc1ccccc1C	S1P1 agonist 96.6 (no result: NOTCH agonist)
COc1ccc(/C=C2\CC/C(=C\c3ccc(OC)c(OC)c3)C2=O)cc1OC	none
O=C(CSc1ccccn1)Nc1ccccc1Sc1nccc(C(F)(F)F)n1	S1P1 agonist 83.7
COc1ccc(N=Nc2ccc(OC)c(OC)c2)cc1OC	S1P1 agonist 92.7
O=C(O)CC(F)(F)C(=O)O	none
CCn1c2ccccc2c2cc(N3C(=O)C=CC3=O)ccc21	S1P1 agonist 110.3
O=[N+]([O-])c1ccc(C2=NN(c3ccccc3)C(c3ccco3)C2)cc1 (stereo not drawn)	OPRK1 antag MB 86.6, TLR4-MyD88 inh 70.4
N#C/C(=C\Nc1cc(C(F)(F)F)cc(C(F)(F)F)c1)S(=O)(=O)c1ccc(Cl)cc1	S1P1 agonist 86.6 (no result: NOTCH agonist)
COC(=O)c1cc(OC)c(OC)cc1NC(=O)CC(CC(=O)O)c1cc(OC)c(OC)c(OC)c1 (stereo not drawn)	none
O=[N+]([O-])c1ccc(SC2=NCCS2)c([N+](=O)[O-])c1	S1P1 agonist 113.3
COc1ccccc1C1CCN(c2ccc(CO)cc2[N+](=O)[O-])CC1	S1P1 agonist 92.3
Cc1[nH]n(C)c(=O)c1N=Nc1ccc(C(C)C)cc1	S1P1 agonist 101.7 (no result: NOTCH agonist)
CC1=C(C#N)C(c2ccc3c(c2)OCO3)C(C#N)=C(C)N1	none
Cc1onc(-c2c(Cl)cccc2Cl)c1/C=C1/C(=O)Nc2ccccc21	none
Cc1nc(C(=O)NCC(=O)c2cccc(Cl)c2)c(C(F)(F)F)o1	S1P1 agonist 91.6
CCOC(=O)c1c(SC)n[nH]c1C	none
CCOC(=O)c1cnn(-c2nc(-c3ccccc3)cs2)c1C(F)(F)F	S1P1 agonist 82.3
N/C(=N\OC(=O)c1csc([N+](=O)[O-])c1)c1cccc(C(F)(F)F)c1	none (no result: TLR4-MyD88 inh)
Cc1cc(C)c2c(=O)[nH]sc2n1	NOTCH agonist 2.8
N#C/C(=N\Nc1cccc(C(F)(F)F)c1)S(=O)(=O)c1ccsc1	S1P1 agonist 97.0
COc1ccc(N2C(=O)C=CC2=O)cc1OC	none
O=S(=O)(Nc1ccc(F)c(Cl)c1)c1cc(Br)c(Br)s1	S1P1 agonist 89.7
CN(CCc1ccccn1)C(=O)c1nccnc1C(=O)O	S1P1 agonist 94.5
N#C/C(=C\c1ccc([N+](=O)[O-])s1)C(=O)C1CC1	none
O=[N+]([O-])c1ccc(-c2cc3cc(Cl)ccc3o2)cc1	none
Cc1nn(C)c(C(=O)O/N=C/c2c(F)cccc2Cl)c1[N+](=O)[O-]	none
Cc1nc(C(F)(F)F)c(C(=O)O/N=C(\N)c2cccc(C(F)(F)F)c2)s1	S1P1 agonist 99.0
CCCc1c(C(=O)Nc2ccc3ccccc3n2)cnn1-c1ccccc1	S1P1 agonist 96.1
COc1ccc(/C(C)=N/O)cc1CN1CCCC1	none
COc1ccc(N=Nc2cc(C)c(O)c(CN3CCCCC3)c2)cc1	S1P1 agonist 101.4
Oc1c(Cl)cc(Cl)cc1C1Nc2cc(Cl)c(C(F)(F)F)cc2N1 (stereo not drawn)	S1P1 agonist 106.2, OPRK1 antag MB 57.4
CCOC(=O)/C(C#N)=C/c1ccc(OC)c(OC)c1	none
Cc1ccccc1NC(=O)c1ccc2ncsc2c1	none
CN(C)/C=C/C=c1/c(=O)c2cccc3cccc1c32	S1P1 agonist 102.0
CCOC(=O)C1CCN(Cc2cccc(NC(=O)c3cccs3)c2)CC1	OPRK1 antag MB 50.2
S=C(NCC1CCCO1)N/N=C/c1ccc(Cl)cc1 (stereo not drawn)	none
CC(=O)/C(=C\N(C)C)Sc1ccccn1	none
N#C/C(=C\Nc1cccnc1)S(=O)(=O)c1ccc(Cl)cc1	none
N#Cc1nc(=O)n(-c2ccc(OC(F)(F)F)cc2)c(N)c1N=Cc1ccc(C(F)(F)F)cc1	S1P1 agonist 105.7
Cc1cc(C)c(C(=O)Nc2cccnc2)c(CC(C)(C)C(=O)O)c1	S1P1 agonist 81.7
CCOC(=O)c1cnn(C(=O)c2cnn(-c3ccc([N+](=O)[O-])cc3)c2C(F)(F)F)c1C(F)(F)F	none
N#Cc1c2ccccc2cn1Cc1cccc(Cl)c1	S1P1 agonist 92.7 (no result: TLR4-MyD88 inh)
O=[N+]([O-])c1ccccc1SCc1csc2ccccc12	S1P1 agonist 98.0
O=C(Nc1ccccc1)OCc1cc(-c2ccccc2)c(C(F)(F)F)s1	S1P1 agonist 93.8
CN(C)c1ccc(/C=C/c2cc[n+](Cc3ccc(F)cc3)cc2)cc1	TLR4-MyD88 inh 50.7
Nc1nc(-c2ccc3c(c2)CCC3)cc(C(F)(F)F)n1	S1P1 agonist 83.0
Cn1nc(-c2ccccc2)c(O)c(N=Nc2ccccc2)c1=O	none
O=[N+]([O-])c1ccc(S(=O)(=O)c2cc(Cl)ccc2Cl)[n+]([O-])c1	NOTCH agonist 3.6
CN(C)C(=O)c1cc(-c2ccccc2)c(C(F)(F)F)s1	none
COc1ccc(OC)c(/C=C(\C#N)C(N)=O)c1	S1P1 agonist 92.4
O=[N+]([O-])c1ccc(-c2ccc(/C=N/NC(=S)NCC3CCCO3)o2)cc1 (stereo not drawn)	TLR4-MyD88 inh 50.1
CSc1nnc(SC2=CC(=O)CC(c3ccccc3)C2)s1 (stereo not drawn)	NOTCH agonist 3.3
COC(=O)c1sc2ccccc2c1OC(=O)c1cccs1	none
O=[N+]([O-])c1ccc(-c2ccc(/C=N/Nc3ccccc3)o2)cc1	S1P1 agonist 82.1, OPRK1 antag MB 81.4
COC(=O)c1sc2ccccc2c1Cl	S1P1 agonist 107.5
N#Cc1c(Cl)cccc1NCc1ccc(Cl)cc1	none
COc1ccc(/C=C/c2nc3ccccc3s2)cc1OC	S1P1 agonist 85.3
NC(=O)c1ccc[n+](Cc2ccc(Cl)c(Cl)c2)c1	none

Compound activity (PubChem)
